Records with an inconclusive call do not appear. Calls of active or inactive are those of the source. How the source made its calls, unless noted: active means hit-call score of the fitted dose curve at least 0.9, where 1 is the maximum; inactive means score below 0.9.
What was measured:
[1] = read-out: Matrix Metallopeptidase 9 (MMP9), MMP9 (gene 4318); assay: BSK_KF3CT_MMP9: BioMAP Diversity Plus: KF3CT Assay for Matrix Metallopeptidase 9 (MMP9) Biomarker Activity (AID 2283074); settings: primary human keratinocytes with fibroblasts; actives raise or lower the signal
Method in brief: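 Values come from bidirectional fitting relative to DMSO of MMP-9 levels, which were measured by ELISA. Measurements were taken 24 h after chemical dosing of a keratinocyte and foreskin fibroblast co-culture.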

[2] = read-out: urokinase plasminogen activator (uPA), PLAU (gene 5328); assay: BSK_KF3CT_uPA: BioMAP Diversity Plus: KF3CT Assay for urokinase plasminogen activator (uPA) Biomarker Activity (AID 2283075); settings: primary human keratinocytes with fibroblasts; actives raise or lower the signal
Method in brief: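 Values derive from bidirectional fitting against DMSO controls. Keratinocyte/foreskin fibroblast co-cultures received chemical; 24 h later uPA was detected by ELISA, with SRB total-protein staining in parallel wells for overt cytotoxicity.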

CD40, CD40 (gene 958) [3] = assay: BSK_LPS_CD40: BioMAP Diversity Plus: LPS Assay for CD40 Biomarker Activity (AID 2283076); settings: primary human HUVEC with PBMC; actives raise or lower the signal
Method in brief: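 Cells were dosed, incubated 24 h, then assayed for CD40 by ELISA. Gain or loss of signal was analysed relative to DMSO controls. The culture paired human umbilical vein endothelium with peripheral blood mononuclear cells.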

[4] = read-out: E-selectin (Homo sapiens) (UniProt P16581); assay: BSK_LPS_Eselectin: BioMAP Diversity Plus: LPS Assay for Eselectin Biomarker Activity (AID 2283077); settings: primary human HUVEC with PBMC; actives raise or lower the signal
Method in brief: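 Primary human vascular co-culture (endothelium plus PBMC) was dosed with chemical, then E-selectin quantified by ELISA at 24 h. Endpoint values derive from bidirectional curve fitting relative to DMSO.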

[5] = BSK_LPS_SRB: Viability Assessment in the BioMAP Diversity Plus: LPS Assay (AID 2283079); settings: primary human HUVEC with PBMC;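 further: total protein by sulforhodamine B absorbance as a cytotoxicity measure; measured one day after compound addition; fitted in both directions against DMSO so loss or gain of signal counts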
Method in brief: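 Readout is SRB absorbance at 560 nm (0.1% stain, TCA-fixed parallel cultures) as a total-protein cytotoxicity measure. Cells: primary human umbilical vein endothelium plus peripheral blood mononuclear cells, 24 h after chemical exposure; DMSO served as baseline.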

[6] = read-out: Interleukin-1 alpha (IL1a), IL1A (gene 3552); assay: BSK_LPS_IL1a: BioMAP Diversity Plus: LPS Assay for Interleukin-1 alpha (IL1a) Biomarker Activity (AID 2283080); settings: primary human HUVEC with PBMC; actives raise or lower the signal
Method in brief: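 ELISA read-out of IL-1 alpha from a human primary vascular co-culture (endothelium plus PBMC) under LPS, sampled 24 hours post-dosing. Activity was fitted in both directions relative to DMSO controls.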

[7] = read-out: Monocyte Chemoattractant Protein-1 (MCP1), CCL2 (gene 6347); assay: BSK_LPS_MCP1: BioMAP Diversity Plus: LPS Assay for Monocyte Chemoattractant Protein-1 (MCP1) Biomarker Activity (AID 2283081); settings: primary human HUVEC with PBMC; actives raise or lower the signal
Method in brief: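 Human endothelial–PBMC co-cultures were dosed with chemical, then LPS-driven MCP-1 levels were quantified by ELISA at 24 h. Activity in either direction was fitted versus DMSO negative control.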

[8] = BSK_LPS_PGE2: BioMAP Diversity Plus: LPS Assay for Prostaglandin E2 (PGE2) Biomarker Activity (AID 2283082); settings: primary human HUVEC with PBMC; actives raise or lower the signal
Method in brief: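 PGE2 release measured by ELISA in an LPS-activated co-culture of human umbilical vein endothelial cells and peripheral blood mononuclear cells, read at 24 h post-dosing. DMSO served as baseline for bidirectional curve fitting.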

[9] = read-out: Macrophage colony-stimulating factor (MCSF), CSF1 (gene 1435); assay: BSK_LPS_MCSF: BioMAP Diversity Plus: LPS Assay for Macrophage colony-stimulating factor (MCSF) Biomarker Activity (AID 2283083); settings: primary human HUVEC with PBMC; actives raise or lower the signal
Method in brief: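 ELISA readout of M-CSF after 24 h compound exposure in a human endothelial/PBMC co-culture. Activity, in either direction, is fitted relative to DMSO vehicle.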

[10] = read-out: Tissue Factor, F3 (gene 2152); assay: BSK_LPS_TissueFactor: BioMAP Diversity Plus: LPS Assay for Tissue Factor Biomarker Activity (AID 2283084); settings: primary human HUVEC with PBMC; actives raise or lower the signal
Method in brief: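 ELISA signal for cell-surface Tissue Factor (CD142) was read 24 h after compound dosing of an LPS-stimulated human endothelial–PBMC primary co-culture. Gain or loss of signal was scored relative to DMSO.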

[11] = read-out: Tumor necrosis factor (Homo sapiens) (UniProt P01375); assay: BSK_LPS_TNFa: BioMAP Diversity Plus: LPS Assay for Tumour Necrosis Factor alpha (TNFa) Biomarker Activity (AID 2283085); settings: primary human HUVEC with PBMC; actives raise or lower the signal
Method in brief: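 TNFa was quantified by ELISA in LPS-activated co-cultures of human endothelial cells and PBMC, 24 h post-dosing. Both increases and decreases versus DMSO were fitted.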

[12] = read-out: Vascular cell adhesion molecule 1 (VCAM1), VCAM1 (gene 7412); assay: BSK_LPS_VCAM1: BioMAP Diversity Plus: LPS Assay for Vascular cell adhesion molecule 1 (VCAM1) Biomarker Activity (AID 2283086); settings: primary human HUVEC with PBMC; actives raise or lower the signal
Method in brief: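 VCAM-1 quantified by ELISA in an LPS-activated co-culture of human endothelial cells and peripheral blood mononuclear cells, read 24 h post-treatment. Fitted in both directions versus DMSO; parallel SRB staining flags overt cytotoxicity.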

CD38, CD38 (gene 952) = assay: BSK_SAg_CD38: BioMAP Diversity Plus: SAg Assay for CD38 Biomarker Activity (AID 2283087); settings: primary human HUVEC with PBMC; actives raise or lower the signal
Method in brief: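 CD38 quantified by ELISA (fluorescence) in a superantigen-activated endothelial cell–PBMC co-culture at 24 h post-dose. Activity fitted in both directions relative to DMSO; parallel SRB and Alamar Blue cytotoxicity read-outs.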

CD40, CD40 (gene 958) [13] = assay: BSK_SAg_CD40: BioMAP Diversity Plus: SAg Assay for CD40 Biomarker Activity (AID 2283088); settings: primary human HUVEC with PBMC; actives raise or lower the signal
Method in brief: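 Compounds were dosed onto a human primary endothelial–PBMC co-culture, and after 24 h CD40 was quantified by ELISA using a fluorescence signal. Activity in either direction was fitted relative to DMSO.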

CD69, CD69 (gene 969) = assay: BSK_SAg_CD69: BioMAP Diversity Plus: SAg Assay for CD69 Biomarker Activity (AID 2283089); settings: primary human HUVEC with PBMC; actives raise or lower the signal
Method in brief: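 Endothelial/PBMC co-culture; chemical added; 24 h incubation; CD69 ELISA with fluorescence detection; bidirectional fit vs DMSO.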

[14] = read-out: E-selectin (Homo sapiens) (UniProt P16581); assay: BSK_SAg_Eselectin: BioMAP Diversity Plus: SAg Assay for Eselectin Biomarker Activity (AID 2283091); settings: primary human HUVEC with PBMC; actives raise or lower the signal
Method in brief: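 Co-culture: HUVEC + PBMC. Dose compound; 24 h. ELISA for E-selectin. Bidirectional fit vs DMSO.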

[15] = read-out: Monokine induced gamma interferon (MIG), CXCL9 (gene 4283); assay: BSK_SAg_MIG: BioMAP Diversity Plus: SAg Assay for Monokine induced gamma interferon (MIG) Biomarker Activity (AID 2283092); settings: primary human HUVEC with PBMC; actives raise or lower the signal
Method in brief: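 Measures CXCL9 protein by ELISA in a human vascular primary-cell co-culture (umbilical vein endothelium with PBMC) 24 h after chemical addition. Activity is scored up or down from the DMSO control.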

[16] = BSK_SAg_PBMCCytotoxicity: PBMC Cytotoxicity Assessment in the BioMAP Diversity Plus: SAg Assay (AID 2283093); settings: primary human HUVEC with PBMC;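 further: PBMC viability measured as Alamar Blue reduction fluorescence at 546/580 nm; fitted both ways against DMSO so a hit may be loss or gain of signal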
Method in brief: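 Alamar Blue reduction (6 h, 546/580 nm) reports PBMC cytotoxicity after 90 h superantigen activation (SEB, TSST-1; 20 ng/mL final each) with 1 h compound pre-treatment. Gain or loss of signal fitted versus DMSO.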

[17] = read-out: Interleukin-8 (IL8), CXCL8 (gene 3576); assay: BSK_SAg_IL8: BioMAP Diversity Plus: SAg Assay for Interleukin-8 (IL8) Biomarker Activity (AID 2283094); settings: primary human HUVEC with PBMC; actives raise or lower the signal
Method in brief: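 ELISA readout of IL-8 from a superantigen-activated endothelial/PBMC primary human co-culture, taken 24 h post-dosing and fitted in both directions against DMSO; parallel SRB total-protein staining flags overt cytotoxicity.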

[18] = BSK_SAg_Proliferation: Cell Proliferation Assessment in the BioMAP Diversity Plus: SAg Assay (AID 2283095); settings: primary human HUVEC with PBMC;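 further: relative cell number as total protein by SRB absorbance in sub-confluent culture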
Method in brief: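 Relative cell number in the endothelial cell/PBMC co-culture was quantified at 96 h by SRB staining (0.1% SRB, 10% TCA fixation, read at 560 nm). Curves were fitted in both directions relative to DMSO baseline.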

[19] = BSK_SAg_SRB: Viability Assessment in the BioMAP Diversity Plus: SAg Assay (AID 2283096); settings: primary human HUVEC with PBMC;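 further: cells read one day after compound addition; hits may be either gain or loss of signal compared with DMSO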
Method in brief: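 This overt-cytotoxicity endpoint quantifies protein in human endothelial/PBMC co-cultures at 24 h using SRB absorbance (560 nm) after trichloroacetic acid fixation. Values reflect signal change from the DMSO negative control, fitted bidirectionally.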

[20] = TOX21_p53_BLA_p2_viability: Viability Assessment in the Tox21 HCT-116 p53 Agonism Beta-lactamase Assay, Phase 2 (AID 2283591; active means hit-call score of the fitted dose curve at least 0.9, where 1 is the maximum;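 further: compound exposure lasted 16 h at 37 °C; actives lower the ATP signal meaning cytotoxicity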)
Method in brief: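 HCT-116 p53-bla cells (4000/well) rested 5 h at 37C, then received compounds in DMSO (217-fold dilution) for 16 h at 37C, 5% CO2. After the CCF4 read, CellTiter-Glo was added; ATP luminescence was read after 30 min at room temperature.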

[21] = target: Cellular tumor antigen p53 (Homo sapiens) (UniProt P04637); assay: TOX21_p53_BLA_p2_ratio: Tox21 HCT-116 p53 Agonism Beta-lactamase Assay, Ratio, Phase 2 (AID 2283592; active means hit-call score of the fitted dose curve at least 0.9, where 1 is the maximum)
Cellular tumor antigen p53 (Homo sapiens), sequence (P04637 whole entry, looked up): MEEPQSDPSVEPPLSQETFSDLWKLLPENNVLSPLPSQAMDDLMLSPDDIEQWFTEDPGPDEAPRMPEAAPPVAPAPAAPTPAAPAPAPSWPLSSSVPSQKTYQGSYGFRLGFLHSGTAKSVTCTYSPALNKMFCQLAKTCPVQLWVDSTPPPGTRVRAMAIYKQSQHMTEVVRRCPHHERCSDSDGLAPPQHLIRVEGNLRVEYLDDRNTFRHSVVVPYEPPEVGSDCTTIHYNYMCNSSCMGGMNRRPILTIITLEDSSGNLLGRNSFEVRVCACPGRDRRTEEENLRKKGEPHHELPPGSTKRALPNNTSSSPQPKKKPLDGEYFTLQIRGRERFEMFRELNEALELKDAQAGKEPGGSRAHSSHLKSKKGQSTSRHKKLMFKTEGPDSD
Method in brief: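 Plated HCT116 p53-bla cells (4000/well) received compound after 5 h, then 16 h at 37C/5% CO2. CCF4-AM added, 2 h RT. Ratio of 460 to 530 nm emission taken as the p53 reporter signal.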

[22] = TOX21_p53_BLA_p3_viability: Viability Assessment in the Tox21 HCT-116 p53 Agonism Beta-lactamase Assay, Phase 3 (AID 2283593; active means hit-call score of the fitted dose curve at least 0.9, where 1 is the maximum;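 further: cells exposed to compound for 16 h before reading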)
Method in brief: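 HCT-116 cells (4000/well) rested 5 h at 37C, then got DMSO compounds by pin tool (217-fold dilution) for 16 h at 37C, 5% CO2. After the bla read, CellTiter-Glo was added and luminescence read at 30 min, room temperature.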

[23] = target: Cellular tumor antigen p53 (Homo sapiens) (UniProt P04637); assay: TOX21_p53_BLA_p3_ratio: Tox21 HCT-116 p53 Agonism Beta-lactamase Assay, Ratio, Phase 3 (AID 2283596; active means hit-call score of the fitted dose curve at least 0.9, where 1 is the maximum)
Method in brief: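 Cells were seeded at 4000/well, rested 5 h at 37C, then dosed with DMSO compound solutions (217-fold dilution) for 16 h. CCF4-AM substrate was loaded for 2 h at room temperature, and the 460/530 nm emission ratio was fitted for gain of signal versus DMSO.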

[24] = TOX21_p53_BLA_p4_viability: Viability Assessment in the Tox21 HCT-116 p53 Agonism Beta-lactamase Assay, Phase 4 (AID 2283597; active means hit-call score of the fitted dose curve at least 0.9, where 1 is the maximum;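 further: hits lower the luminescence signal meaning cytotoxicity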)
Method in brief: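 Readout: ATP luminescence (CellTiter-Glo), measured 30 min after reagent addition at RT. The reagent followed a 2 h CCF4-AM incubation, and the cells had been exposed to compound for 16 h at 37C.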

[25] = target: Cellular tumor antigen p53 (Homo sapiens) (UniProt P04637); assay: TOX21_p53_BLA_p5_ratio: Tox21 HCT-116 p53 Agonism Beta-lactamase Assay, Ratio, Phase 5 (AID 2283599; active means hit-call score of the fitted dose curve at least 0.9, where 1 is the maximum)
Method in brief: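 HCT-116 cells carrying a p53-inducible beta-lactamase reporter were seeded at 4000 cells/well and dosed after 5 h with compound in DMSO (217-fold dilution). After 16 h at 37C, CCF4-AM substrate was added for 2 h, and the 460/530 nm emission ratio was scored as gain-of-signal versus DMSO.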

[26] = TOX21_p53_BLA_p5_viability: Viability Assessment in the Tox21 HCT-116 p53 Agonism Beta-lactamase Assay, Phase 5 (AID 2283600; active means hit-call score of the fitted dose curve at least 0.9, where 1 is the maximum)
Method in brief: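 Workflow: seed 4000 cells per well, wait 5 h, add compounds (DMSO, 217-fold dilution), incubate 16 h, load CCF4-AM 2 h, add CellTiter-Glo, read luminescence after 30 min.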

[27] = target: Cellular tumor antigen p53 (Homo sapiens) (UniProt P04637); assay: TOX21_p53_BLA_p4_ratio: Tox21 HCT-116 p53 Agonism Beta-lactamase Assay, Ratio, Phase 4 (AID 2283601; active means hit-call score of the fitted dose curve at least 0.9, where 1 is the maximum)
Method in brief: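 HCT116 cells carrying an inducible beta-lactamase reporter were plated at 4000 cells/well, rested 5 h, then exposed to compounds in DMSO (217-fold dilution) for 16 h at 37C. CCF4-AM substrate was loaded 2 h at room temperature; 460/530 nm emission ratio scored gain-of-signal versus DMSO.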

[28] = CCTE_Shafer_MEA_acute_spike_number: CCTE's Neural Acute Assay for Total Number of Spikes, Shafer Lab (AID 2284008);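 further: curve fitted for decrease in spike count so AC50 reflects inhibitors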
Method in brief: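 Read-out is the total spike count over 40 min, expressed as percent change from each well's own pre-treatment baseline and fitted in the loss direction against DMSO. Rat cortical neurons were exposed at 0.03-40 uM on DIV 13 or 15.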

E-selectin (Homo sapiens), sequence (P16581 whole entry, looked up): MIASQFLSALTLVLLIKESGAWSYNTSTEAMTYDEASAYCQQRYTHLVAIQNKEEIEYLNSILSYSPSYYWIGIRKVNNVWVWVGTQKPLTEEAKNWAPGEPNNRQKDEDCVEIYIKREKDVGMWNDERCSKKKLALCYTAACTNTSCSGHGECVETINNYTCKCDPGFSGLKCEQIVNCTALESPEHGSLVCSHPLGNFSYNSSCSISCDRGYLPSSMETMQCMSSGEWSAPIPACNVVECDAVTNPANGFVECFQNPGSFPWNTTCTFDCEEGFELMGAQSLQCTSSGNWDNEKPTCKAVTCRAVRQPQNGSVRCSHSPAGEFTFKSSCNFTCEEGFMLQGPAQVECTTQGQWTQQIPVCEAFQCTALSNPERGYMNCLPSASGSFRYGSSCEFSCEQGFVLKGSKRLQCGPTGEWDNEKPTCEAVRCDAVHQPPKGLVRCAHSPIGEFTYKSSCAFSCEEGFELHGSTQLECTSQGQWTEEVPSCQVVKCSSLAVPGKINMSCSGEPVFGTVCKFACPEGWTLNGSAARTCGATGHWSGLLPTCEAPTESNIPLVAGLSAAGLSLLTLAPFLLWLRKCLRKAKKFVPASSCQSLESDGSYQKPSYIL
Tumor necrosis factor (Homo sapiens), sequence (P01375 whole entry, looked up): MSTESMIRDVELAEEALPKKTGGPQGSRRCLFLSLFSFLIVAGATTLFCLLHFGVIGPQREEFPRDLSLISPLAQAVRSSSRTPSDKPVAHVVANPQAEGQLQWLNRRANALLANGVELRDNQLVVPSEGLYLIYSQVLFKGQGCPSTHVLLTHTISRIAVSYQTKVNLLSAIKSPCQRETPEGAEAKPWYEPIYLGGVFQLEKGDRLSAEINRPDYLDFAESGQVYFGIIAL

CCCC[N+](CCCC)(CCCC)CCCC
outcome [1]: inactive | outcome [2]: inactive | outcome (CD40, CD40 (gene 958) [3]): inactive | outcome [4]: inactive | outcome [5]: inactive | outcome [6]: inactive | outcome [7]: inactive | outcome [8]: inactive | outcome [9]: inactive | outcome [10]: inactive | outcome [11]: inactive | outcome [12]: inactive | outcome (CD38, CD38 (gene 952)): inactive | outcome (CD40, CD40 (gene 958) [13]): inactive | outcome (CD69, CD69 (gene 969)): inactive | outcome [14]: inactive | outcome [15]: inactive | outcome [16]: inactive | outcome [17]: inactive | outcome [18]: inactive | outcome [19]: inactive | outcome [20]: inactive | outcome [21]: inactive | outcome [22]: inactive | outcome [23]: inactive | outcome [24]: inactive | outcome [25]: inactive | outcome [26]: inactive | outcome [27]: inactive | AC50 [28]: 4.44 nM (active)
